Experimental data: PubChem BioAssay AID360 (National Center for Advancing Translational Sciences (NCATS), 2006)
Hit rate of the full screen: of about 48,000 compounds, about 550 (1.1%) were called active. About 4% were inconclusive and are not listed. The sample holds actives, similar compounds and a random draw of the others, so the mix is not that of the screen. Unmarked numbers belong to inactive results. Cut-off read from the data, not from the text of the source: active = potency below about 15 µM; inconclusive = mostly about 16 µM to 33 µM; inactive = weaker than that.

biological target: Lysosomal acid glucosylceramidase (Homo sapiens) (UniProt P04062); test: Glucocerebrosidase; conditions: purified enzyme, resorufin glucoside fluorescence (screen aimed at inhibitors), 20 min;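 note: the screen sought inhibitors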
From the text: NCGC Assay Overview: Beta-glucocerebrosidase catalyzes the hydrolysis of beta-glucocerebroside to glucose and ceramide. The inherited deficiency of beta-glucocerebrosidase results in Gaucher disease, which is characterized by a wide variety of symptoms including hepatosplenomegaly, anemia, thrombocytopenia, bony lesions and bone marrow infiltration with characteristic storage cells, known as Gaucher cells. There are also forms of the disorder affecting the central nervous system. Patients with the same genotypes can manifest with diverse clinical presentations and it is believed that improper folding and trafficking of beta-glucocerbrosidase may contribute to the phenotypes observed. Low molecular weight molecules, acting as chaperones, may potentially restore trafficking of misfolded beta-glucocerebrosidase from the endoplasmic reticulum to the lysosomes, thereby enhancing functional lysosomal beta-glucocerebrosidase activity. Using normal beta-glucocerebrosidase, an assay was developed to screen for small molecule inhibitors that could potentially act as molecular chaperones on the mutant forms [developed with NIH investigator Dr. Ellen Sidransky's laboratory]. Two pro-fluorescent substrates were chosen for two screens against a small molecule library. One beta-glucocerebrosidase assay used Resorufin beta-D-Glucopyranoside (Marker Gene Technology Inc.), generating a red fluorescent product. The second assay used Fluorescein di-beta-D-Glucopyranoside, generating a blue fluorescent product. […] The IC50 values of Conduritol B Epoxide, a known glucocerebrosidase inhibitor, were determined to be 87.5 uM and 117 uM, respectively. The use of two difference pro-fluorescent substrates in the screens helped to eliminate false positives. All compounds were screened in a titration series resulting in AC50s (e.g., IC50s or EC50s).
NCGC Assay Protocol Summary: Both enzyme and substrate were diluted in buffer composed of 50mM citric acid/KH2PO4, 10mM sodium taurocholate and 0.01% tween-20 at pH 5.9. The final concentration of the enzyme was 0.2 nM in both assays. The compound library was titrated in 7 to 15 concentrations for the primary screens with a final concentration ranging from 0.6 nM to 50 uM. This particular assay protocol is for the "red" substrate, and it was performed in 1536-well plate format as follows: Red fluorescence substrate assay: 2 uL enzyme 23 nL compound 1 uL substrate (final concentration of 30 uM) Incubate at room temperature (RT) for 20 minutes Read the plate in Viewlux plate reader (Ex=548(7) and Em=600(10)).
Potency is the fitted concentration of half-maximal effect.

Sequence of Lysosomal acid glucosylceramidase (Homo sapiens) (P04062 whole entry, looked up): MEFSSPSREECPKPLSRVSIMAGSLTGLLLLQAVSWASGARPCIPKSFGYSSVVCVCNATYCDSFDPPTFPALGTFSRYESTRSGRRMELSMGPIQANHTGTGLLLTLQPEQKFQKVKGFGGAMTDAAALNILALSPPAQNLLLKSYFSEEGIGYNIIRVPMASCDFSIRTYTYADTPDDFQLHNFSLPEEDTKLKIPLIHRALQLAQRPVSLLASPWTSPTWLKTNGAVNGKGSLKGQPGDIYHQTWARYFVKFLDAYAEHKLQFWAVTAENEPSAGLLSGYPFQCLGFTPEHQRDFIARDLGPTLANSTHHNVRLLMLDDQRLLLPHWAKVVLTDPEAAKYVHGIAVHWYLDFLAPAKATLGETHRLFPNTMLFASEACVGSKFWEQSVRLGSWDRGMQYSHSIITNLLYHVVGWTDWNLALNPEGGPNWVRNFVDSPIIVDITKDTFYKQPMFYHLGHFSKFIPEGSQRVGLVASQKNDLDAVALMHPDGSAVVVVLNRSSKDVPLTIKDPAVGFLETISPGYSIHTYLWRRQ

| SMILES | Potency |
| --- | --- |
| O=C(Cn1c(-c2ccccn2)nc2ccccc21)NCCN1CCOCC1 | > 76.9 µM |
| CC(=O)N1CCC(C(=O)Nc2nc(-c3ccccc3)ns2)CC1 | 7.19 µM (active) |
| CCOC(=O)Cc1c(C)nc2c(C#N)c(C)nn2c1C | > 76.9 µM |
| COC(=O)Cn1cc(C(=O)c2cccs2)c2ccccc21 | > 76.9 µM |
| Cc1ccc(C)n1-c1ccncc1 | > 76.9 µM |
| CCOc1ccc(NC(=O)Nc2ccc(N(C)C(C)=O)cc2)cc1 | > 76.9 µM |
| Cc1ccc(NC(=O)NCC(c2cccnc2)N2CCOCC2)cc1 (configuration not stated) | > 76.9 µM |
| Cc1cc(C)cc(N(C(C)C(=O)Nc2c(C)n(C)n(-c3ccccc3)c2=O)S(C)(=O)=O)c1 (configuration not stated) | > 76.9 µM |
| CC(C)CCNc1nc(N2CCCC2)c2c(c1C#N)CCN(C)C2 | 12.7 µM (active) |
| COCc1nnc(NC(=O)CS(=O)(=O)Cc2ccccc2)s1 | > 76.9 µM |
| Cn1c(CN2CCOCC2)nc2cc(NC(=O)c3ccc(Cl)cc3)ccc21 | 52.2 µM |
| COC(=O)Cc1c(C)c2ccc(OCC(=O)NCc3ccc4c(c3)OCO4)cc2oc1=O | > 76.9 µM |
| COc1ccc(N2CCN(CCNC(=O)CCN3C(=O)COc4ccccc43)CC2)cc1 | > 76.9 µM |
| Cc1ccc(C2(c3ccc(C)cc3)NC(=O)N(Cc3c(C)noc3C)C2=O)cc1 | > 76.9 µM |
| O=C(NCc1cn2ccsc2n1)Nc1ccc(Cl)cc1 | > 76.9 µM |
| COc1ccc(S(=O)(=O)N2CCN(c3ncnc4c(-c5ccccc5)nsc34)CC2)cc1 | > 76.9 µM |
| CCCCC(=O)Nc1ccc(C(=O)NCCCn2ccnc2)cc1 | 5.11 µM (active) |
| O=C(COc1ccc(F)cc1)N(CC1=CCS(=O)(=O)C1)c1ccccc1 | > 76.9 µM |
| Cc1cc(N2CCCC2)n2nc(C)c(-c3ccccc3)c2n1 | 7.9 µM (active) |

| SMILES | Potency |
| --- | --- |
| COc1ccc(S(=O)(=O)N2CCCC2)c(C)c1C | > 76.9 µM |
| CCOC(=O)C1CCN(C(=O)Cn2cc(C#N)c3ccccc32)CC1 | > 76.9 µM |
| O=C(O)CCC(=O)N(Cc1ccco1)c1nc(-c2ccccc2)cs1 | > 76.9 µM |
| Cc1ccc(S(=O)(=O)NCc2csc(C)n2)c(C)c1 | > 76.9 µM |
| O=S(=O)(NCc1ccccn1)c1ccc(Br)s1 | > 76.9 µM |
| CC(C)(C)c1nc(NCC2CCCO2)c2nnn(Cc3ccccc3)c2n1 (configuration not stated) | > 76.9 µM |
| COc1ccc(N2CCN(C(=O)CSc3nnc4ncccn34)CC2)cc1 | > 76.9 µM |
| O=C(CSc1nnc(-c2ccco2)n1CC1CCCO1)c1ccccc1 (configuration not stated) | > 76.9 µM |
| Cc1ccc(-c2noc(CCC(N)=O)n2)cc1 | > 76.9 µM |
| Cc1ccc(C(=O)CSc2nnc(Cn3nnc4ccccc43)n2C)cc1 | > 76.9 µM |
| CCC(=O)Nc1ccc(C(=O)CSc2nnc(CNc3ccc(Cl)cc3)o2)cc1OC | > 76.9 µM |
| CC(C)[C@H](NC(=O)Nc1ccc(S(N)(=O)=O)cc1)C(=O)O | > 76.9 µM |
| O=C(C1=C(O)C(=O)N(Cc2ccccc2)C1c1cccnc1)c1ccco1 (configuration not stated) | > 76.9 µM |
| CCOC(=O)c1cnc(-n2nc(C)cc2C)nc1-n1nc(C)cc1C | > 76.9 µM |
| Cc1ccc2nc(S(=O)(=O)O)[nH]c2c1 | > 76.9 µM |
| CCOC(=O)N1CCN(C(=O)C2CCN(S(C)(=O)=O)CC2)CC1 | > 76.9 µM |
| O=c1cc(Cn2nnc(-c3ccc(Cl)cc3)n2)nc2sccn12 | > 76.9 µM |
| O=C(NCCCNC(=O)NC1CCCCC1)NC1CCCCC1 | > 76.9 µM |
| COc1ccc(-c2nc(-c3ccccc3)no2)c(OC)c1 | > 76.9 µM |

| SMILES | Potency |
| --- | --- |
| O=C(C1CCC(C(=O)N2CCCC2)CC1)N1CCCC1 (configuration not stated) | > 76.9 µM |
| COc1ccc(-c2nnc(SCC(=O)c3ccco3)n2-c2ccccc2)cc1 | > 76.9 µM |
| CC(=O)c1cccc(S(=O)(=O)N2CCC(n3nnc4cc(F)ccc43)CC2)c1 | > 76.9 µM |
| CC(C)N(C(=O)COC(=O)c1ccccc1C(=O)N1CCN(c2ccc(F)cc2)CC1)C(C)C | > 76.9 µM |
| COc1c(C)cccc1C(=O)Nc1cc(Cl)ccc1N1CCOCC1 | > 76.9 µM |
| Cc1ccc(C(C(=O)NC2CCCC2)N(Cc2ccco2)C(=O)CCC(=O)Nc2ccccn2)cc1 (configuration not stated) | > 76.9 µM |
| Cn1c(SCC(=O)Nc2cccc(NC(=O)c3cccs3)c2)nnc1-c1ccncc1 | > 76.9 µM |
| Cc1nc2nc(COc3ccccc3)[nH]n2c(=O)c1C | > 76.9 µM |
| COCCCn1c(CCC(=O)O)ccc1-c1ccc(F)cc1 | > 76.9 µM |
| CCOc1ncccc1C(=O)OCc1cn2cc(Cl)ccc2n1 | > 76.9 µM |
| O=C(NCCCN1CCOCC1)c1cc(-c2ccc(Cl)cc2)on1 | > 76.9 µM |
| CC(NC(=O)c1cc(-c2ccccc2)on1)c1ccccc1 (configuration not stated) | > 76.9 µM |
| CCCC(=O)Nc1ccc2c(c1)nc1n2CCSC1 | > 76.9 µM |
| c1ccc(-c2cc(-c3nnc4sc(-c5ccccn5)nn34)[nH]n2)cc1 | > 76.9 µM |
| CC(=O)N1CSCC1C(=O)O (configuration not stated) | > 76.9 µM |
| Fc1ccc(Cn2nnnc2C(c2cccs2)N2CCCCCC2)cc1 (configuration not stated) | > 76.9 µM |
| COC(=O)C(CC(=O)Nc1cc(C)ccc1C)Nc1ccccc1OC (configuration not stated) | > 76.9 µM |
| Cc1cc(C)nc(N2CCN(c3ncnc4c3oc3ccccc34)CC2)n1 | > 76.9 µM |
| CCc1c(C)nc(N)n2c(SCC(=O)N3CCN(c4ccccc4)CC3)nnc12 | > 76.9 µM |
